Inconclusive results are not listed. Activity calls are given as the source filed them. Calls come from the whole dose curve; as a rule, active = well fitted curve in the direction sought with a large enough effect; inconclusive = small, poorly fitted or top-dose-only effect, or another doubt; inactive = no such curve, though single readings can be large; an effect the other way counts as inactive or inconclusive.
How the values were obtained:
[1] = Cell Viability - LYMP2-005 (AID 967); note: series mostly up to about 92 µM
How it was run: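 qHTS viability screen in LYMP2-005 cells: 24 h at 37 C with compound, ATP luminescence via CellTiter-Glo, AC50 from Hill curves.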

[2] = Cell Viability - LYMP2-009 (AID 968); note: series mostly up to about 92 µM; nearly all actives have a fitted effect of over 55% in size
[3] = Cell Viability - LYMP2-011 (AID 969); note: nearly all actives have a fitted effect of over 60% in size
How it was run: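 2500 cells/well in complete medium, compound-treated 24 h at 37 C. Viability read as intracellular ATP by CellTiter-Glo luminescence after 30 min at room temperature. AC50 from Hill fits of qHTS concentration-response data.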

[4] = Cell Viability - LYMP2-013 (AID 970); note: series mostly up to about 92 µM; nearly all actives have a fitted effect of over 55% in size
How it was run: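 Human lymphoblastoid LYMP2-013 cells, 2500/well, treated 24 h at 37 C in complete medium; viability as intracellular ATP by CellTiter-Glo luminescence after 30 min. AC50 from Hill fits of qHTS concentration-response.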

[5] = Cell Viability - LYMP2-015 (AID 971); note: nearly all actives have a fitted effect of over 55% in size
How it was run: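 LYMP2-015 human lymphoblastoid cells (2500/well) in complete medium, compound-treated 24 h at 37 C; viability read as cellular ATP by CellTiter-Glo luminescence after 30 min at room temperature. AC50 from Hill-equation fits of qHTS concentration-response data.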

[6] = Cell Viability - LYMP2-017 (AID 972); note: series mostly up to about 92 µM; nearly all actives have a fitted effect of over 55% in size
How it was run: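 LYMP2-017 human lymphoblastoid cells (2500/well) settled 5 hr at 37 C, then exposed to compound 24 hr at 37 C in complete medium. Viability taken as intracellular ATP by CellTiter-Glo luminescence after 30 min at RT; AC50 from Hill fits.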

[7] = Cell Viability - LYMP2-019 (AID 973); note: nearly all actives have a fitted effect of over 55% in size
How it was run: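 Human lymphoblastoid LYMP2-019 cells (2500/well) preincubated 5 h at 37 C, then treated 24 h at 37 C in complete medium. Viability by CellTiter-Glo ATP luminescence after 30 min at room temperature; AC50 from Hill fits.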

[8] = Cell Viability - LYMP2-021 (AID 974)
How it was run: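 Human lymphoblastoid LYMP2-021 cells, 2500/well in complete medium, treated 24 hours at 37 C. Intracellular ATP by CellTiter-Glo luminescence (30 min, RT); AC50 from Hill fits of concentration-response.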

[9] = Cell Viability - LYMP2-023 (AID 975)
How it was run: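 LYMP2-023 human lymphoblastoid cells, 2500/well, preincubated 5 hr at 37 C, then compound-treated 24 hr at 37 C in complete medium. CellTiter-Glo luminescence (ATP) after 30 min at room temperature; AC50 from Hill-equation fits; tetraoctylammonium bromide positive control.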

[10] = Cell Viability - LYMP2-025 (AID 976); note: series mostly up to about 92 µM
How it was run: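 Human lymphoblastoid LYMP2-025 cells, 2500/well, exposed 24 h at 37 C in complete medium in 1536-well qHTS. Viability as cellular ATP by CellTiter-Glo luminescence; AC50 from Hill fits of concentration-response data.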

Measured: Potency

CCOC(=O)C(C)C(C)=O (stereo not drawn)
inactive: [1] | [2] | [3] | [4] | [5] | [6] | [7] | [8] | [9] | [10]

CC(C)(O)C(=O)O
inactive: [1] | [2] | [3] | [4] | [5] | [6] | [7] | [8] | [10]

Cc1cccc2cccnc12
inactive: [1] | [2] | [3] | [4] | [5] | [6] | [7] | [8] | [9] | [10]

CC(=O)CCc1ccccc1
inactive: [1] | [2] | [3] | [4] | [5] | [6] | [7] | [8] | [9] | [10]

CCCCCCCCC
inactive: [1] | [2] | [3] | [4] | [5] | [6] | [7] | [8] | [9] | [10]

CC#N
inactive: [1] | [2] | [3] | [4] | [5] | [6] | [7] | [8] | [9] | [10]

C1CCCC1
inactive: [1] | [2] | [3] | [4] | [5] | [6] | [7] | [8] | [10]

CC(=O)c1nccs1
inactive: [1] | [2] | [3] | [4] | [5] | [6] | [7] | [8] | [9] | [10]

CC(=O)CC(C)C
inactive: [1] | [2] | [3] | [4] | [5] | [6] | [7] | [8] | [9] | [10]

O=C(O)CCSSCCC(=O)O
inactive: [1] | [2] | [3] | [4] | [5] | [6] | [7] | [8] | [9] | [10]

CCCC(C)CO (stereo not drawn)
inactive: [1] | [2] | [3] | [4] | [5] | [6] | [7] | [8] | [9] | [10]

CCOC(C)(C)C
inactive: [1] | [2] | [3] | [4] | [5] | [6] | [7] | [8] | [9] | [10]

Nc1cccc([N+](=O)[O-])c1
inactive: [1] | [2] | [3] | [4] | [5] | [6] | [7] | [8] | [9] | [10]

COC(=O)c1ccccc1
inactive: [1] | [2] | [3] | [4] | [5] | [6] | [7] | [8] | [9] | [10]

CC(=O)OCCC(C)C
inactive: [1] | [2] | [3] | [4] | [5] | [6] | [7] | [8] | [9] | [10]

C(=C/c1ccccc1)/c1ccccc1
inactive: [1] | [2] | [3] | [4] | [5] | [6] | [7] | [8] | [9] | [10]

CCCCOCCOCCOCCCC
inactive: [1] | [2] | [3] | [4] | [5] | [6] | [7] | [8] | [10]

CCCCC(CC)CO (stereo not drawn)
inactive: [1] | [2] | [3] | [4] | [5] | [6] | [7] | [8] | [10]

Cc1ccc([N+](=O)[O-])c(N)c1
inactive: [1] | [2] | [3] | [4] | [5] | [6] | [7] | [8] | [9] | [10]

NC(N)=S
inactive: [1] | [2] | [3] | [4] | [5] | [6] | [7] | [8] | [9] | [10]

COC(=O)CC#N
inactive: [1] | [2] | [3] | [4] | [5] | [6] | [7] | [8] | [9] | [10]

Cc1ccc2c(c1[N+](=O)[O-])C(=O)c1ccccc1C2=O
inactive: [1] | [2] | [3] | [4] | [5] | [6] | [7] | [8] | [9] | [10]

CCCCCCCCCCCCC1CO1 (stereo not drawn)
inactive: [1] | [2] | [3] | [4] | [5] | [6] | [7] | [8] | [9] | [10]

C=Cc1ccccc1C=C
inactive: [1] | [2] | [3] | [4] | [5] | [6] | [7] | [8] | [10]

CCCOCC(C)OCC(C)O (stereo not drawn)
inactive: [1] | [2] | [3] | [4] | [5] | [6] | [7] | [8] | [10]

OC(CCl)CCl
inactive: [1] | [2] | [3] | [4] | [5] | [6] | [7] | [8] | [10]

O=C(O)CN(CC(=O)O)CC(=O)O
inactive: [1] | [2] | [3] | [4] | [5] | [6] | [7] | [8] | [10]

O=[N+]([O-])c1cc(C(F)(F)F)ccc1Cl
inactive: [1] | [2] | [3] | [4] | [5] | [6] | [7] | [8] | [9] | [10]

CCC(C)=O
inactive: [1] | [2] | [3] | [4] | [5] | [6] | [7] | [8] | [10]

C1COC1
inactive: [1] | [2] | [3] | [4] | [5] | [6] | [7] | [8] | [10]

CC(=O)c1cccc([N+](=O)[O-])c1
inactive: [1] | [2] | [3] | [4] | [5] | [6] | [7] | [8] | [9] | [10]

CC(O)CC(C)O (stereo not drawn)
inactive: [1] | [2] | [3] | [4] | [5] | [6] | [7] | [8] | [9] | [10]

Nc1nc(CC(=O)O)cs1
inactive: [1] | [2] | [3] | [4] | [5] | [6] | [7] | [8] | [9] | [10]

O=C(Cl)c1ccccc1[N+](=O)[O-]
inactive: [1] | [2] | [3] | [4] | [5] | [6] | [7] | [8] | [9] | [10]

O=C(O)c1ccccc1C(=O)O
inactive: [1] | [2] | [3] | [4] | [5] | [6] | [7] | [8] | [9] | [10]

NC(=O)NC(N)=O
inactive: [1] | [2] | [3] | [4] | [5] | [6] | [7] | [8] | [9] | [10]

CC1(N)CCC(C(C)(C)N)CC1 (stereo not drawn)
inactive: [1] | [2] | [3] | [4] | [5] | [6] | [7] | [8] | [10]

O=C1OC(=O)c2cc([N+](=O)[O-])ccc21
inactive: [1] | [2] | [3] | [4] | [5] | [6] | [8] | [9] | [10]

CC/C(C)=N/O
inactive: [1] | [2] | [3] | [4] | [5] | [6] | [8] | [9] | [10]

CCCCCCCCCCCCOCC1CO1 (stereo not drawn)
inactive: [1] | [2] | [3] | [4] | [5] | [6] | [8] | [9] | [10]

CC(=O)Nc1cccc(N)c1
inactive: [1] | [2] | [3] | [4] | [5] | [6] | [8] | [9] | [10]

Cc1cc([N+](=O)[O-])ccc1N
inactive: [1] | [2] | [3] | [4] | [6] | [7] | [8] | [9]

CNC(=O)N(c1ccccc1)c1ccccc1
inactive: [1] | [2] | [3] | [4] | [6] | [7] | [8] | [9]

CCCOCC(C)O (stereo not drawn)
inactive: [1] | [2] | [3] | [4] | [5] | [7] | [8] | [10]

C[C@@H]1O[C@@H](O[C@@H]2[C@@H](O)[C@H](OCCc3ccc(O)c(O)c3)O[C@H](CO[C@@H]3O[C@H](CO)[C@@H](O)[C@H](O)[C@H]3O)[C@H]2OC(=O)/C=C/c2ccc(O)c(O)c2)[C@H](O)[C@H](O)[C@H]1O
inactive: [1] | [2] | [3] | [4] | [5] | [6] | [8] | [9] | [10]

CC/C=C/C#N
inactive: [1] | [2] | [3] | [4] | [5] | [6] | [8] | [9] | [10]

CC(C)(C)OC=O
inactive: [1] | [2] | [3] | [4] | [5] | [6] | [9] | [10]

Clc1ccc(Cl)c(Cl)c1Cl
inactive: [1] | [2] | [3] | [4] | [5] | [6] | [8] | [9] | [10]

C=C(C)C(=O)OCC(C)C
inactive: [1] | [2] | [3] | [4] | [5] | [6] | [8] | [9] | [10]

CC1CCC2CC1C2(C)C (stereo not drawn)
inactive: [1] | [2] | [3] | [4] | [6] | [7] | [8] | [9]

c1ccc2n[nH]nc2c1
inactive: [1] | [2] | [3] | [4] | [5] | [6] | [8] | [9] | [10]

Nc1cc(Cl)c([N+](=O)[O-])cc1O
inactive: [1] | [2] | [3] | [4] | [5] | [6] | [8] | [9] | [10]

O=C(O)c1ccc(C(=O)O)cc1
inactive: [1] | [2] | [3] | [4] | [6] | [7] | [8] | [9]

CC(C)=C1CCC(C)CC1=O (stereo not drawn)
inactive: [1] | [2] | [3] | [4] | [5] | [6] | [8] | [9] | [10]

O=c1[nH][nH]c(=O)c2cc([N+](=O)[O-])ccc12
inactive: [1] | [2] | [3] | [4] | [5] | [6] | [8] | [9] | [10]

O=C1CCCCC1
inactive: [1] | [2] | [3] | [4] | [5] | [6] | [8] | [9] | [10]

Cc1ccccc1C#N
inactive: [1] | [2] | [3] | [4] | [5] | [6] | [8] | [9] | [10]

Reference: PubChem BioAssay (NCATS)
